High-throughput results (PubChem BioAssay)
Rin1 Abl inh = human Rin1-Abl interaction inhibition | TR-FRET Rin1/Abl binding, biochemical | AID 588664 | inhibition, % at 7.35 µM | 360,000 compounds, 0.4% hits; in the data active means inhibition above about 5%, passing the limit was not always enough
TCR CD3 inh = human TCR-CD3 binding inhibition; inhibition, % at 9.4 µM; TAMRA-labeled TCR probe fluorescence, biochemical; 360,000 compounds, 0.37% hits; AID 651800; in the data active means inhibition above about 19%;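 further: recombinant mutant TCR 2C K166C tagged with TAMRA read by polarization; 0% = receptor in buffer alone and 100% = receptor with positive control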
LEDGF integ inh = blocks HIV-1 LEDGF/p75-dependent DNA integration | AID 743269 | inhibition, % at 3.7 µM | TR-FRET IN-LEDGF/p75 DNA integration, Eu/Cy5 | 370,000 compounds, 0.64% hits;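 active means inhibition above the screen-wide mean plus 3 SD, cut at about 13% in these data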;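 further: signal is the Cy5 over europium emission ratio at 671 and 618 nm; 0% = plate median of compound wells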
MBD2 inh = MBD2-methylated oligo binding inhibition; TR-FRET, MBD2 binding to methylated oligonucleotide; 370,000 compounds, 0.31% hits; inhibition, % at 4.4 µM; Q9UBB5; AID 686964; in the data active means inhibition above about 13%
Target sequence (Q9UBB5 whole entry, looked up): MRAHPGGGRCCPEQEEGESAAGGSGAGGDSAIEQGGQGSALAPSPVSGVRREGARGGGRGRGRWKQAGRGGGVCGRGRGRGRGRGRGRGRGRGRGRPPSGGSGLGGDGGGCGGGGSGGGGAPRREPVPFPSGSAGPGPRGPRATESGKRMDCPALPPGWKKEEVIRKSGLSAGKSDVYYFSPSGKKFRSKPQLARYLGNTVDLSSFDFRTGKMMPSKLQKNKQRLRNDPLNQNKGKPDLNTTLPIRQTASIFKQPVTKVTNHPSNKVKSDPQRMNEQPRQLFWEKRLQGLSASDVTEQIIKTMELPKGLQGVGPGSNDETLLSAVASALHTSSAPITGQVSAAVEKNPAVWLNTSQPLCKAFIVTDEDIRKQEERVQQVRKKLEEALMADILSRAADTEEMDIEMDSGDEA
UHRF1 MBD2 ctr = human UHRF1 methylated DNA binding inhibitors. Q96T88. UHRF1 binding to methylated oligo, TR-FRET. inhibition, % at 4.4 µM. 370,000 compounds, 0.75% hits. AID 687016; in the data active means inhibition above about 21%;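 further: UHRF1 SRA domain binding a hemimethylated CpG hairpin DNA probe; 0% = median of test compound wells and 100% = reference inhibitor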
* hit, by the source's call; x = no result given. Compounds with a hit are over-represented: about 2% of the library has one in this group of screens.

SMILES	Rin1 Abl inh	TCR CD3 inh	LEDGF integ inh	MBD2 inh	UHRF1 MBD2 ctr
C#CCOCCOCCOCCNc1nc(N2CCN(C(=O)CCCCCCCCCCNC(=O)[C@H](CCCCN)n3cc(CCCC(=O)O)nn3)CC2)nc(N2CCN(C(=O)CCCCCCCCCCNC(=O)[C@H](CCCCN)n3cc(CCCC(=O)O)nn3)CC2)n1	1	x	x	x	x
CCC(Cc1ccccc1)NCc1c(C(=O)O)c(C)n(Cc2ccccc2)c1C (stereo not drawn)	3	-1	-9	-1	30*
CCC1(c2ccccc2)NC(=O)N(CC(=O)NCc2ccc(C)cc2)C1=O (stereo not drawn)	-3	7	-1	1	0
O=C(COC(=O)c1ccc([N+](=O)[O-])o1)Nc1nc2ccccc2s1	-1	-2	1	-1	29*
COC1=C(Br)C(=O)c2nc(C)ccc2C1=O	1	19*	65*	6	39*
CN(C)S(=O)(=O)c1cccc(NC(=O)COC(=O)c2ccc3ccccc3n2)c1	-1	3	0	-2	-1
Cc1cccc(NC(=S)N/N=C/c2cccc(O)c2)c1C	-6	-4	8	5	-1
CCOC(=O)C1CCCN(Cc2cc(=O)oc3cc(C)c(C(C)C)cc23)C1 (stereo not drawn)	2	11	0	-1	26*
CC(C)C[C@H](NC(=O)N1CCn2c1nc1ccccc12)C(=O)NCCc1ccccc1	0	6	1	2	52*
O=C(OC1CC2CC1[C@H]1CCCCN1C2=O)N1CCN(S(=O)(=O)c2ccccc2)CC1 (stereo partly drawn)	x	1	-3	2	-3
Cc1cc(SCC(=O)N/N=C/c2ccc(O)cc2O)nc2ccccc12	-5	2	-6	3	0
CCNC(=O)C1CCCN(C(=O)Cc2cccs2)CC1 (stereo not drawn)	-3	6	0	7	24*
Cc1ccccc1S(=O)(=O)N1CCCc2nc(C)c(C)cc21	x	-3	-1	2	0
Cc1nc2c(nc1C)C(=O)c1ccccc1C2=O	-9	1	2	-11	-1
O=S(=O)(c1ccc2nc(N3CCN(c4ccccc4)CC3)ccc2c1)N1CCCCC1	1	12	-4	2	22*
COc1c(C)cc(Br)cc1C(=O)Nc1ccccc1N1CCN(C(=O)c2ccccc2)CC1	0	-8	-2	2	55*
O=C(CSc1nnc(-c2ccc(F)cc2)o1)NC1CCCCC1	4	-5	-4	4	35*
Cc1ccc(C(=O)OC(C)C(=O)c2cc(C)c(C)cc2C)o1 (stereo not drawn)	0	x	x	x	x
Cc1ccc(C(=O)Nc2ccc(O)c(C(=O)O)c2)o1	1	5	1	4	44*
O=C(NNC(=S)Nc1ccccc1)Nc1ccccc1	0	-5	0	-2	-2
CN(c1ccccc1)S(=O)(=O)c1cccc(NC(=O)c2ccc(Cl)c([N+](=O)[O-])c2)c1	0	13	5	3	15
COc1cc(C(=S)N2CCOCC2)ccc1OC(=O)c1cccc(C)c1	0	0	-3	5	24*
COCc1cc(C)nc(OCC(=O)N/N=C/c2ccc(OC)c(O)c2)c1C#N	-3	1	-2	-2	36*
CCNC(=O)C1CCCN(C(=O)c2ccc3ccccc3c2)CC1 (stereo not drawn)	-4	-7	3	5	0
C[C@@H]1CN([C@@H](C)CO)C(=O)c2cc(C#CC3CCCCC3)cnc2O[C@@H]1CN(C)S(=O)(=O)c1ccc(F)cc1	1	7	3	11	21*
SMILES	Rin1 Abl inh	TCR CD3 inh	LEDGF integ inh	MBD2 inh	UHRF1 MBD2 ctr
CCOc1cccc(-c2nc3cc(C)ccc3o2)c1	-4	-10	11	11	26*
COc1ccc(S(=O)(=O)N(C)C[C@@H]2Oc3c(NC(=O)Nc4cccc5ccccc45)cccc3C(=O)N([C@@H](C)CO)C[C@H]2C)cc1	x	x	-1	-1	1
CNC(=S)NNC(=O)c1ccccc1Br	-2	1	3	-2	21*
Cc1cccc(CSc2nc3c(c(=O)[nH]2)CCC3)c1	2	7	-1	-1	-2
CCS(=O)(=O)c1ccc2oc(SCC(=O)NCCc3ccc(OC)cc3)nc2c1	-2	-6	-5	0	29*
COC(=O)C1=C(C)N(c2ccccc2)C(=S)NC1c1ccccc1C(F)(F)F (stereo not drawn)	2	-4	-6	-2	44*
Cc1ccccc1NC(=O)CN1C(=O)S/C(=C\c2ccc(-c3cc(C(=O)O)ccc3C)o2)C1=O	1	-1	-1	7	19
Cc1ccccc1C(=O)N=c1ccn(-c2nc3ccccc3nc2NS(=O)(=O)c2ccc(F)cc2)cc1	2	1	-3	2	21*
COc1c2c(cc3ccc(=O)oc13)CCO2	-3	0	4	-5	49*
COc1ccccc1C(C)NCC(=O)NC(=O)NCc1ccco1 (stereo not drawn)	2	1	2	-2	1
CC(C)CCNC(=O)C1(C)CCN1Cc1ccc2ccccc2c1 (stereo not drawn)	0	-6	3	2	34*
CCC(CC)C(=O)Nc1c2c(nn1-c1ccc(OC)cc1)CS(=O)C2 (stereo not drawn)	-2	0	0	-3	39*
C=C(C)C(=O)Nc1cccc(C2=NOC3(C2)C[C@H](C(N)=O)N(C(=O)c2ccccc2)C3)c1 (stereo partly drawn)	5	3	1	9	26*
COc1ccc(CN2CN3Cc4cc(OC)ccc4C3CS2(=O)=O)cc1 (stereo not drawn)	x	x	-4	-2	-1
Cc1ccccc1NC(=O)/C=C/c1cccs1	-4	1	-4	-3	-1
Cn1nc(-c2ccccc2)cc1NC(=O)Nc1ccc(C(C)(C)C)cc1	-2	1	2	8	29*
COc1cc(S(=O)(=O)N(Cc2cccnc2)Cc2ccco2)ccc1-n1cnnn1	2	3	9	11	21*
CC1=NN(C(=O)COc2ccccc2)C(O)(c2cccnc2)C1 (stereo not drawn)	2	-10	3	0	21*
COC(=O)[C@]12C[C@H](CC(=O)N3CCOCC3)C(=O)N(Cc3ccccc3)C1=C[C@H](C(C)(C)C)O[C@@H]2C	x	2	-1	-3	-1
CCCc1nc2c(C)cc(Br)cn2c1Cc1ccc(C)cc1	-14	-6	-4	7	22*
COc1ccccc1N1CCN(c2ccc3cc(S(=O)(=O)N4CCCCC4)ccc3n2)CC1	1	-8	2	-1	3
COc1ccccc1-c1noc2c1C(=O)N(C(=O)OC(C)(C)C)CC2	0	8	3	-6	-2
COC(=O)c1ccc2nc(-c3ccco3)c(Cc3cccc(Cl)c3)n2c1	x	-5	6	8	22*
COc1ccc(CC(=O)N/N=C(\C)CC(=O)Nc2ccc(N(C)C)cc2)cc1	-1	-5	2	-7	-7
O=C(CCC(=O)c1ccc(Cl)cc1)OCn1nnc2ccccc2c1=O	1	8	2	-2	56*
O=C(O)c1ccc(S(=O)(=O)/N=C2\C=C(Nc3ccccc3F)C(=O)c3ccccc32)cc1	3	0	60*	-11	7
O=C(COC(=O)c1cccc(C(=O)OCC(=O)NC2CC2)n1)NC1CC1	1	3	1	-3	-2
Cc1sc(NC(=O)C2=COCCO2)nc1-c1ccc(Br)cc1	2	-2	1	-6	30*
